Source: PubChem BioAssay (NCI)
About 83,000 compounds went through this panel and 20% of them were active in at least one assay; those are over-represented in the sample as a whole.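 A percent growth of 40 corresponds to 60% growth inhibition; 0 means no net growth; -100 means all cells died. Active threshold: below 10.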 Values without a mark were called inactive. Activity calls are given as the source filed them.

system: SW-620 colon; assay: NCI-60 one-dose screen, 48 h (100 = growth as untreated, 0 = no growth, -100 = all killed); conditions: 10 µM unless noted

Structure (SMILES) | growth
CC(C)=CCC[C@@H](C)[C@H]1CC[C@@]2(C)C3=C(CC[C@]12C)[C@@]1(C)CC[C@H](O)C(C)(C)[C@@H]1CC3 | 99.9%
CCN(CC)CCN1CNC(=S)NC1 | 107%
OC(CCN1CCCCC1)(c1ccccc1)c1ccccc1 | 107%
C#CC(O)c1ccccc1 (centres undefined) | 102%
CCNc1ncnc2[nH]ncc12 | 99.2%
Nc1ccc(F)c(Cl)c1F | 104%
Clc1ccc(-c2noc(/C=C\c3ccccc3)n2)cc1 | 110%
COC1OC(COC(C)=O)C(OC(C)=O)C(OC(C)=O)C1OC(C)=O (centres undefined) | 109%
Cc1c(Cl)cccc1N=C=S | 114%
CCOc1ccc2c(c1)c(C)cc(C)[n+]2CC | 84%
Cc1cccnc1NC1OC(=O)c2ccccc21 (centres undefined) | 106%
NS(=O)(=O)c1cc(=O)[nH]c(=O)[nH]1 | 109%
COc1ccc2c(ccc[n+]2C)c1 | 101%
CN1CCCN(C(c2ccccc2)c2ccc(Cl)cc2)CC1 (centres undefined) | 85.9%
Clc1cccc(Cl)c1C1CSc2ccccc2N=C1c1ccccc1 (centres undefined) | 3.48% (active)
O=C(O)CSCC(=O)Nc1cc(C(F)(F)F)ccc1Cl | 125%
CC(=O)O[C@H]1CC[C@]2(C)C3=C(C(=O)C[C@H]2C1(C)C)[C@]1(C)CC[C@H]([C@H](C)CCC(=O)O)[C@@]1(C)CC3=O | 85.5%
C=COC(=O)C(C)(C)C | 98.4%
COc1cc(-c2ccc(NC(=O)CC(C)=O)c(OC)c2)ccc1NC(=O)CC(C)=O | 104%

Structure (SMILES) | growth
CCCCCCCCCCCCCCCCCC(=O)NCCNC(=O)CCCCCCCCCCCCCCCCC | 102%
CCOc1ccc(C(=O)O)cc1 | 99.7%
CCNCC(C)(C)O | 106%
Cc1ccc(S(=O)(=O)NC(=O)NCCSSCCNC(=O)NS(=O)(=O)c2ccc(C)cc2)cc1 | 98.3%
O=C(O)Cc1ccc(Cl)cc1 | 111%
ClCC(Cl)[C@@H]1CC2C=CC1C2 (some centres undefined) | 105%
CCOC(OCC)C(=O)c1ccccc1 | 92.3%
O=C(CCl)Nc1ccccc1SCc1cc(Cl)cc2c1OCOC2 | 87.1%
COc1cccc(C(=O)NNC(=O)c2cccc3ccccc23)c1 | 107%
CC(C)N(CCCC#N)C(C)C | 99.2%
O=C(c1cccc(C(=O)c2ccc3c4c(cccc24)C(=O)N(c2ccccc2)C3=O)c1)c1ccc2c3c(cccc13)C(=O)N(c1ccccc1)C2=O | 104%
CC(c1ccccc1)N1C(=O)CSC1=S (centres undefined) | 17.6%
O=C(OCc1ccccc1)n1nnc2ccccc21 | 107%
Nc1ncc([N+](=O)[O-])cn1 | 104%
O=C(O)C1CSC(c2ccccc2)N1 (centres undefined) | 95.2%
Cc1ccc(O)c(N)c1 | 121%
CN(C)c1ccc(O)c2c1CC1CC3C(N(C)C)C(=O)C(C(N)=O)=C(O)C3(O)C(=O)C1=C2O (centres undefined) | 47.8%
Nc1c(O)c(S(=O)(=O)O)c(O)c2c1C(=O)c1ccccc1C2=O | 15.6%

system: MCF7 breast; assay: as above; conditions: 10 µM unless noted

Structure (SMILES) | growth
CC(C)=CCC[C@@H](C)[C@H]1CC[C@@]2(C)C3=C(CC[C@]12C)[C@@]1(C)CC[C@H](O)C(C)(C)[C@@H]1CC3 | 97.3%
CCN(CC)CCN1CNC(=S)NC1 | 98.4%
OC(CCN1CCCCC1)(c1ccccc1)c1ccccc1 | 97.9%
C#CC(O)c1ccccc1 (centres undefined) | 99.1%
CCNc1ncnc2[nH]ncc12 | 93.3%
Nc1ccc(F)c(Cl)c1F | 102%
Clc1ccc(-c2noc(/C=C\c3ccccc3)n2)cc1 | 74.4%
COC1OC(COC(C)=O)C(OC(C)=O)C(OC(C)=O)C1OC(C)=O (centres undefined) | 93%
Cc1c(Cl)cccc1N=C=S | 97.5%
CCOc1ccc2c(c1)c(C)cc(C)[n+]2CC | 72.3%
Cc1cccnc1NC1OC(=O)c2ccccc21 (centres undefined) | 102%
NS(=O)(=O)c1cc(=O)[nH]c(=O)[nH]1 | 101%
COc1ccc2c(ccc[n+]2C)c1 | 96.1%
CN1CCCN(C(c2ccccc2)c2ccc(Cl)cc2)CC1 (centres undefined) | 80.6%
Clc1cccc(Cl)c1C1CSc2ccccc2N=C1c1ccccc1 (centres undefined) | 9.8% (active)
O=C(O)CSCC(=O)Nc1cc(C(F)(F)F)ccc1Cl | 102%
CC(=O)O[C@H]1CC[C@]2(C)C3=C(C(=O)C[C@H]2C1(C)C)[C@]1(C)CC[C@H]([C@H](C)CCC(=O)O)[C@@]1(C)CC3=O | 89.6%
C=COC(=O)C(C)(C)C | 96%
COc1cc(-c2ccc(NC(=O)CC(C)=O)c(OC)c2)ccc1NC(=O)CC(C)=O | 106%

Structure (SMILES) | growth
CCCCCCCCCCCCCCCCCC(=O)NCCNC(=O)CCCCCCCCCCCCCCCCC | 71.6%
CCOc1ccc(C(=O)O)cc1 | 94%
CCNCC(C)(C)O | 97.1%
Cc1ccc(S(=O)(=O)NC(=O)NCCSSCCNC(=O)NS(=O)(=O)c2ccc(C)cc2)cc1 | 103%
O=C(O)Cc1ccc(Cl)cc1 | 99.2%
ClCC(Cl)[C@@H]1CC2C=CC1C2 (some centres undefined) | 98.1%
CCOC(OCC)C(=O)c1ccccc1 | 94.4%
O=C(CCl)Nc1ccccc1SCc1cc(Cl)cc2c1OCOC2 | 55.6%
COc1cccc(C(=O)NNC(=O)c2cccc3ccccc23)c1 | 109%
CC(C)N(CCCC#N)C(C)C | 83.7%
O=C(c1cccc(C(=O)c2ccc3c4c(cccc24)C(=O)N(c2ccccc2)C3=O)c1)c1ccc2c3c(cccc13)C(=O)N(c1ccccc1)C2=O | 86.8%
CC(c1ccccc1)N1C(=O)CSC1=S (centres undefined) | 6.61% (active)
O=C(OCc1ccccc1)n1nnc2ccccc21 | 97.3%
Nc1ncc([N+](=O)[O-])cn1 | 98.1%
O=C(O)C1CSC(c2ccccc2)N1 (centres undefined) | 91.5%
Cc1ccc(O)c(N)c1 | 99.9%
CN(C)c1ccc(O)c2c1CC1CC3C(N(C)C)C(=O)C(C(N)=O)=C(O)C3(O)C(=O)C1=C2O (centres undefined) | 53.4%
Nc1c(O)c(S(=O)(=O)O)c(O)c2c1C(=O)c1ccccc1C2=O | 13.8%
